RXFP1 agonist – agonists of human relaxin receptor RXFP1; Potency, µM (top dose mostly 57.5 µM), without a hit: top-dose activation, most hits filed as activators; Q9HBX9; 370,000 tested, 0.3% active; HEK293T-RXFP1 cAMP TR-FRET, 30 min; response scale: percent of porcine relaxin response, buffer zero; active = well fitted activation curve with a large enough effect; also: potency is read from the fitted curve at half-maximal effect; % is scaled to controls: 0 for no effect and ±100 for the full control effect; nearly all actives have a fitted effect of over 60% in size
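HEK293 cells stably expressing RXFP1, treated 30 min at 37C with compounds plus PDE4 inhibitor Ro 20174; cAMP measured by HTRF TR-FRET. Normalized to buffer and 29 nM porcine relaxin; EC50 by Hill fit.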
gsp ag – activates gsp, the McCune-Albright syndrome mutation | gsp mutant cells, cAMP HTRF, 30 min | Potency, µM (titrated, usually from 76.9 µM), without a hit: at the highest dose activation (cAMP increase), usual class: activators | 340,000 tested, 0.13% active | AID 624287; active = well fitted activation curve with a large enough effect; cell line not stated here;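 also: phosphodiesterase inhibitor Ro 20-1724 added with compounds to block cAMP breakdown; potency is read from the fitted curve at half-maximal effect; nearly all actives have a fitted effect of over 60% in size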
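Cells stably selected in G418 were plated at 2000/well, grown 16-24 hr, then given compounds in DMSO with the PDE inhibitor […] (300 uM solution added) for 30 min at 37C; cAMP was read by HTRF.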
gsp antagonist – antagonists of gsp mutant (McCune-Albright syndrome). AID 624288. 340,000 tested, 0.4% active. gsp-mutant cells, cAMP HTRF, 30 min. Potency, µM (highest dose often 76.9 µM), without a hit: at the highest dose activity change, negative = inhibition, hits mostly inhibitors; calls by dose curve; cell line not stated here;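 also: intracellular cAMP measured with PDE inhibitor Ro 20-1724 present during compound exposure; potency is read from the fitted curve at half-maximal effect; % is scaled to controls: 0 for no effect and ±100 for the full control effect; nearly all actives have a fitted effect of over 65% in size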
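HTRF cAMP read-out (cAMP-d2 plus anti-cAMP antibody-K in lysis buffer, 30 min RT). Before lysis, cells are exposed to compounds with […] for 30 min at 37C in DPBS containing Ca/Mg, BSA and Tween 20.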
RXFP1 antag – RXFP1 (human) relaxin receptor antagonism | Q9HBX9 | HEK293-RXFP1, relaxin-stimulated cAMP HTRF, 30 min; active compounds read low | activity change, negative = inhibition, % at 57.5 µM | 350,000 tested, 0.59% active | AID 1259400;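 active = activity change of -60% or lower, but not beyond a set lower limit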; also: % is scaled to controls: 0 for no effect and ±100 for the full control effect
TSHR antagonist – human thyrotropin receptor antagonism; activity change, negative = inhibition, % at 11.5 µM; 330,000 tested, 0.2% active; P16473; AID 504810; TSHR-expressing cells, TSH-stimulated cAMP HTRF, 2 h; active compounds read low;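 active = activity change below a set negative limit, meaning inhibition stronger than a set level, cut at about -70% in these data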; also: % is scaled to controls: 0 for no effect and ±100 for the full control effect
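Freshly harvested TSHR cells receive pin-tooled compound, then EC80 TSH at 4nM final. After 2 hours at 37 deg C, antibody in lysis buffer and cAMP-d2 are added; 30 minutes at ambient temperature precede the HTRF read.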
* = called active by the depositor; ? = inconclusive; / = no result shown; [ ] = dose if it differs, or a comment. This is a sample that favours compounds with a hit; in the whole collection about 1% have one here.

SMILES	RXFP1 agonist	gsp ag	gsp antagonist	RXFP1 antag	TSHR antagonist
O=C(COCCOCCOCC(=O)Nc1c(I)cc(I)c(C(=O)O)c1I)Nc1c(I)cc(I)c(C(=O)O)c1I	/	/	/	-6.2	/
Cc1nnc2c3ccccc3c(Cl)nn12	?	25.1µM*	5.2%	-0.3	23.2
C=CCOc1ccc(C2C(C(=O)c3ccco3)=C(O)C(=O)N2c2nnc(C)s2)cc1 (stereo not drawn)	14.1µM*	45.4%[15.4 µM]	-9.6%	-6.4	25.2
CS(=O)(=O)c1ncc(Cl)c(C(=O)Nc2ccc3ccccc3c2)n1	0.9%	-18.8%	3.8%	-93.0*	?
CC1(C)CC(=O)C2=C(C1)N1C(=C(C#N)C2c2ccc(Cl)cc2)N=C(N)c2ccccc21 (stereo not drawn)	1.4%	-1.0%	35.5µM*	?	-33.5
COC(=O)c1cc(Br)c(=O)n(-c2nccs2)c1	15.8µM*	14.1µM*	12.3%	12.3	36.8
C[C@H]1C[C@H]2[C@@H]3CCC4=CC(=O)C=C[C@]4(C)[C@@]3(Cl)[C@@H](O)C[C@]2(C)[C@@]1(O)C(=O)CO	1.8%	/	-8.2%	-69.9*	5.3
COc1ccc(/C=N/NC(=O)C(=O)N2CCCC2)cc1	0.6%	13.1%[15.4 µM]	-10.9%	-10.6	0.7
CCc1ccccc1NC(=O)CCCn1c(=O)c2cccn2c2ccccc21	6.8%	/	/	-30.9	/
COc1cccc(Cn2c(=O)n(CC3CCC(C(=O)N4CCOCC4)CC3)c(=O)c3sccc32)c1 (stereo not drawn)	1.4%	/	/	-11.6	/
Nc1nonc1-n1nnc(C(=O)N/N=C/c2ccc3c(c2)OCO3)c1-c1ccccc1	3.0%	-4.6%[15.4 µM]	35.5µM*	-12.6	-0.3
Cc1cccc(CCn2c(=O)c3ccccc3n(CC(=O)Nc3ccccc3F)c2=O)c1	0.6%	/	/	/	/
CC(=O)c1cc(Cl)ccc1OCc1cccc(S(=O)(=O)N2CCOCC2)c1	3.3%	-7.8%	35.5µM*	-16.7	-10.1
N#Cc1c(NC(=O)CSc2nnc(-c3ccccc3)o2)sc2c1CCCC2	3.1%	1.2%	22.4µM*	7.2	-23.3
Cc1nc2ccc(NC(=O)c3cnc(Cl)c(Cl)c3)cc2s1	10.8%	14.8%[15.4 µM]	8.91µM*	-11.2	-8.8
CCOC(=O)C1CCN(S(=O)(=O)c2cc3c4c(c2)CC(=O)N4CCC3)CC1	0.7%	/	/	-35.4	/
CN(C)c1nc(-c2cn(CCC#N)c3ccccc23)cs1	0.5%	-11.1%[15.4 µM]	?	-81.9*	-0.5
CCOc1cc(/C=C2\CN(C)C/C(=C\c3ccc(O)c(OCC)c3)C2=O)ccc1O	0.2%	-12.4%	-20.5%	-12.6	-19.2
Cc1ccnc(NC(=O)c2cccc(S(=O)(=O)Nc3ccc(C)cc3C)c2)c1	/	?	-24.2%	-77.2*	-10.4
Cc1ccc(C)c(N(C)C(=O)c2cn(C)c(=O)c3ccccc23)c1	-1.8%	/	/	-16.6	/
CC1(C)CC2(CC(c3ccccc3F)c3ccc(O)c(O)c3O2)NC(=S)N1 (stereo not drawn)	-1.0%	14.4%[15.4 µM]	-5.0%	-76.3*	7.8
CCCCN(C)CCNC(=O)c1nn(-c2ccc(OC)c(Cl)c2)c(=O)c2c1c1ccccc1n2C	0.2%	/	/	-1.7	/
O=[N+]([O-])c1ccc(N=Nc2c(Cl)cc(O)cc2Cl)cc1	-0.3%	-25.9%	15.8µM*	3.0	-91.5*
COC(=O)c1c(NC(=O)C(C)(C)C)sc2c1CCN(Cc1ccccc1)C2	3.1%	-1.3%	-4.3%	-68.4*	-10.6
O=C(O)/C=C/c1ccc(S(=O)(=O)Nc2ccccc2C(=O)Nc2ccc(F)cc2)cc1	-0.3%	18.1%	1.2%	-6.4	-100.2*
SMILES	RXFP1 agonist	gsp ag	gsp antagonist	RXFP1 antag	TSHR antagonist
Oc1ccc(COC2CCN(Cc3ccccc3)C2)c2cccnc12 (stereo not drawn)	1.7%	/	/	/	3.2
CCOC(=O)c1ccc(NC(=O)Cn2cc(C(=O)c3ccc(CC)cc3)c(=O)c3ccc(C)nc32)cc1	31.6µM*	/	/	-0.1	/
CCN1CCN(C(=O)c2cc(-c3ccc(Cl)s3)nc3ccccc23)CC1	29.2%	?	6.6%	-3.8	5.7
COc1ccccc1NC(=O)/C(C#N)=C/c1cccnc1	4.0%	?	-14.3%	-0.7	-0.7
O=C(NC(=S)N1CCN(c2ccc(Cl)cc2[N+](=O)[O-])CC1)c1cccs1	-1.2%	32.4%	?	-64.8*	7.1
Cn1c(=O)cc(SCC(=O)NCCCN2CCOCC2)c2ccc(Cl)cc21	12.2%	28.2µM*	6.0%	17.3	18.1
